# Measurements published in the supplement of paper PMC6555819.
# System: VDR:RXRa (NR concentration 270 nM, RXRa partner concentration 90 nM)
# Experiment: PBM binding z-score (relative to random genomic background probes); higher = stronger binding; sequences stand for … in GC…GCGATTGACAGCGTAGAATGAAGG
# Description: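 Protein-binding microarray (Agilent 4x180K custom design, double-stranded 60-nt probes: 5' GC cap, 34-nt variable region, 24-nt constant primer region; full probe sequence given). Purified or IVT nuclear receptor:RXRα heterodimers (3:1 NR:RXRα, mostly 270:90 nM) or homodimers were incubated for 1 h in PBS with 2% milk and no ligand, then detected with Alexa488 antibodies. Fluorescence from o1-orientation probes (~5 replicates averaged) was converted to z-scores against 500 random hg19 background probes. Variable regions are seed direct-repeat (DR0–DR5) sites, all their single-nucleotide variants and half-site ablations.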
row,Sequence,PBM binding z-score
1,ATCTCTAGGTAAAATTTCAGTGAATCCCGAGGAT,0.166
2,ATATGGAGGTTATCGGGTCATTCAGTTTGCGCAT,5.78
3,ACTATTAGATGAGACGAGGGCAACCGATAGGTTG,0.421
4,CAAACTAGGTCAAGAGGTCAAATTCCGCTTCCCG,6.17
5,ATCTCTAGGTAACCAAGTTCAGTAAATGCCGAAC,4.07
6,CCTTATGGGTCACTCCAGGTTATAGCATCGGAGT,3.33
7,CCAGACAGGTGGGAAGGTAACTCAGCCTCGATTA,-0.285
8,CATACAGGGTCAGCTAGGCCACAGTAGGGACGGC,4.79
9,GCTCGGAGGTCAAGGTCAGAGCTTTGTCCGTAGA,5.06
10,CCAGACAGGTGAGAAGGGAACTCAGCCTCGATTA,-0.443
11,TATACAGGGTCAAAGGCCAGAGAACGAATGTCGA,4.77
12,TCTTTTAGTTGATTAGGGCAACCGAAACAGCGGA,0.986
13,TCTTGTAGATCAAAAGAGGTTAAGAAAGTGCGCT,1.72
14,AGTCAATGTTCACTAGGTAACGTAAGATTCAGCT,-0.0351
15,CCTACTGGGCCAAAAAGATCATTGATGCCGATAA,-0.303
16,ACAGACAGGTGAGTGAAGGCAACTCAGCTGGACG,-0.535
17,CTTTACGGGTCACTGACAGGTTATAGCATTTGGA,3.94
18,GCGACTGGGGCAACGCAGGTTACCATAAGGTTGG,-0.0248
19,ACCATTAGTTGAGACGAGGGCAACCGATAGGTTG,0.755
20,CAAACTAGGTCAAGGTCAAAGTGGGTTTGTGCCA,5.74

row,Sequence,PBM binding z-score
1,TAGCCTAGGTCAGATCGCGCCAGTATACGCTATA,0.314
2,ATCTCTAGGTAAGACCCAGTTCAGTGAAGAACGC,1.04
3,CTTAGCAGGCCAGGGTCACTCAAGCATTTCGCTT,2.67
4,CCGACTGGGGCATTAGGTTACCATAAGCCAGCCC,-0.353
5,AGGATGAGGTTAAGATCAGGGAAACAGAATACAT,1.39
6,CTCGAAAGGTCTGTTGAGGTGAGTATACGGATAA,0.221
7,TCTTGGAGATCAACAGGAGGTTAAGAAAGATCGA,0.539
8,CGTCAAAGTGCAAGGTAACGTAACAGAAAGCAGC,-0.0204
9,CCGACTGGGGCCAAGGTTACCATACTCAGTACGA,0.63
10,GCTTGTAGATCAAGGTTAAGATAGACTAAGCTAA,0.0807
11,TGAATGAGGTTCAAGATCAGGGAACGTGGCGTCG,1.56
12,AGAACGAGGGGAATGAGTTGATAGCACGGGTGGC,2.09
13,CAAACTAGGTCACAGAGGTCAATGTCCGTGCGTA,7.62
14,CTCGACAGGTCGTGCTCAGGTGAGTATACCAAAC,0.597
15,TCTGCTAGGTCAGTTGGTCAGCTAGCGAGCTGCC,-0.184
16,TTAGCAAGGTGAAAGGTCGTTGATGCACGCCTTG,2.93
17,GCTCGGAGGACAACGTCAGAGCTTTGTCCGTAGA,-0.935
18,TCATATAGGTAAAAGGAGAAAGTCGGTGTGGTAA,0.929
19,TTACCAAGGTAAAGGTCGTTGATCCCTCTGTAGA,2.34
20,CTACCAAGGTGAACAAGGTCCTTGATTACTATTC,3.56
